Laboratory results published in PubChem BioAssay (Tox21).
“And” between values parts separate entries of the source, which are not always exact repeats. Identical values can stand only once. Results filed as inconclusive are left out. A call without a number means that no potency is given here. Some compounds were tested as several samples or in several runs, with calls that do not always agree. The source made the active and inactive calls. Calls come from the whole dose curve; as a rule, active = well fitted activation curve with a large enough effect in the repeat runs; inconclusive = weak or mixed curves; inactive = flat fitted curve, though single readings scatter.

experiment: A CellTox Green Cytotoxicity Assay to monitor cytotoxicity in HepG2 cells - 24 hour (AID 1224878); details: CellTox Green fluorescence; series mostly up to 76.8 µM; cytotoxicity: at the top concentration; note: nearly all actives have a fitted effect of over 45% in size
Source text: National Center for Advancing Translational Sciences [NCATS]
NIH Chemical Genomics Center [NCGC]
U.S. Environmental Protection Agency [EPA]
National Institutes of Environmental Health Sciences [NIEHS]
National Toxicology Program [NTP]
Cell-based models are critical for drug discovery. Determining the natural cytotoxic effects resulting from test compounds is an essential research activity. A CellTox Green Cytotoxicity Assay to monitor cytotoxicity in real time of continues cell culture during 40 hours of the compound treatment was used to screen Tox21 10K library compounds in HepG2 cells. CellTox Green Cytotoxicity Assay is a nonlytic, homogeneous, biofluorescent method to measure cytotoxicity in cell culture after experimental manipulation. The assay system uses a proprietary asymmetric cyanine dye that is excluded from viable cells but preferentially stains the dead cell's DNA. […] Viable cells produce no appreciable increases in fluorescence. Therefore, the fluorescence signal produced by the binding interaction with dead cell DNA is proportional to cytotoxicity.
The mixture of HepG2 cell suspension and reagents were dispensed at 600cells/6 ul/well in 1536-well tissue culture treated black solid bottom plates using a Multidrop dispenser. After the assay plates were incubated at a 37 C/5% CO2 incubator for 5 hours, 23 nL of compounds dissolved in DMSO, positive and negative controls was transferred to the assay plate by a pintool work station. The plates were incubated at 37 C for 40 hours. The fluorescence intensity were measured at 0h, 8h, 16h, 24h, 32h and 40h time points using ViewLux plate reader during compound treatment.
Potency is the fitted concentration of half-maximal effect.

| Structure (SMILES) | Potency | cytotoxicity |
| --- | --- | --- |
| CCO[Si](CCCNC(N)=O)(OCC)OCC | inactive |  |
| Oc1ccc(C(c2ccc(O)cc2)C(Cl)(Cl)Cl)cc1 | inactive |  |
| CCCCCCOCCOCCO | inactive |  |
| CC1(C)C(C=C(Cl)Cl)C1C(=O)OCc1cccc(Oc2ccccc2)c1 (stereo not given) | inactive |  |
| CC/C=C\C/C=C\C/C=C\CCCCCCCC(=O)O | inactive |  |
| CCC/C=C/C=O | inactive |  |
| Cc1ccc(S(=O)(=O)NCl)cc1 | inactive |  |
| O=C(O)c1ccc(O)cc1 | inactive |  |
| Nc1ccc(O)c(N)c1 | inactive |  |
| O=C1OC2(c3ccccc31)c1cc(I)c(O)c(I)c1Oc1c2cc(I)c(O)c1I | 13.3 µM (active) [middle of 4 runs] |  |
| COc1cc([C@H]2Oc3cc([C@H]4Oc5cc(O)cc(O)c5C(=O)[C@@H]4O)ccc3O[C@@H]2CO)ccc1O | inactive and 21.3 µM (active) |  |
| c1ccc2c(c1)ccc1ncccc12 | inactive |  |
| CCCCCCCCCCC(CO)CCCCCCCC (stereo not given) | inactive |  |
| CC(=O)Oc1c(C)c(C)c2c(c1C)CC[C@@](C)(CCC[C@H](C)CCC[C@H](C)CCCC(C)C)O2 | inactive |  |
| C=CC(C)(O)CCC=C(C)C (stereo not given) | inactive |  |
| CN(C)CCCN1c2ccccc2Sc2ccc(Cl)cc21 | 38.9 µM (active) and 21.3 µM (active) |  |
| C=C[Si](OCCOC)(OCCOC)OCCOC | inactive |  |
| Cc1ccc2c(c1)C(=O)OC2=O | inactive |  |
| COC(=O)C(C)Oc1ccc(Oc2ncc(C(F)(F)F)cc2Cl)cc1 (stereo not given) | inactive |  |
| FC(F)(F)C(Cl)Br (stereo not given) | inactive |  |

| Structure (SMILES) | Potency | cytotoxicity |
| --- | --- | --- |
| CC(C)=CCO | inactive |  |
| Cc1ccc(C)c(O)c1 | inactive |  |
| O=C(O)c1cc(=O)[nH]c(=O)[nH]1 | inactive |  |
| C=CC(=O)OCCCC | inactive |  |
| O=Cc1ccccc1C=O | 24.5 µM (active) and inactive |  |
| COC(=O)CC(=O)OC | inactive |  |
| C=CCOC(=O)C(=C)C | inactive |  |
| CC(=O)O[C@]1(C(C)=O)CC[C@H]2[C@@H]3C=C(C)C4=CC(=O)CC[C@]4(C)[C@H]3CC[C@@]21C | inactive |  |
| O=C(CCCN1CCC(O)(c2ccc(Cl)cc2)CC1)c1ccc(F)cc1 | 24.5 µM (active) |  |
| IC(I)I | inactive |  |
| NCCOCCO | inactive |  |
| CCCCCCCCCCCCO | inactive |  |
| C=C[C@H]1CN2CC[C@H]1C[C@@H]2[C@@H](O)c1ccnc2ccc(OC)cc12 | inactive |  |
| C[C@]12CC[C@@H]3c4ccc(O)cc4CC[C@H]3[C@@H]1CC[C@H]2O | inactive |  |
| [Na+] |  | -6.62% (inactive) |
| C=C[C@@]1(C)CC(=O)[C@]2(O)[C@@]3(C)[C@@H](O)CCC(C)(C)[C@@H]3[C@H](O)[C@H](OC(C)=O)[C@@]2(C)O1 | inactive |  |
| CCCCCC1C(=O)CCC1CC(=O)OC (stereo not given) |  | 2.63% (inactive) |
| Nc1ccc(N)c(Cl)c1 | inactive and 43.6 µM (active) |  |
| O=C(O)CCCC(=O)O | inactive |  |
| OC[C@@H](O)[C@@H](O[C@@H]1O[C@H](CO)[C@H](O)[C@H](O)[C@H]1O)[C@H](O)[C@@H](O)CO | inactive |  |
